DAX1 inh-1: DAX1 (NR0B1) inhibitors on StAR promoter, primary screen, cell-based, luminescence, SF-1 (NR5A1), full-length DAX-1; inhibition, % at 6.8 µM; hit rate 1.1% among 370,000; HEK293T StAR-luciferase reporter, SF-1/DAX-1 repression relief;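 active means inhibition above the mean over all tested compounds plus 3 SD, cut at about 3.6% in these data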;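 further: 0% = DAX-1 cells with DMSO and 100% = cells lacking DAX-1 with DMSO; higher inhibition means more luminescence from relief of DAX-1 repression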
hgDAF12 agonist: H. glycines DAF-12 receptor agonists, primary screen, cell-based, luminescence, HEK293, GAL4 fusion, UAS-luciferase; HEK293 GAL4-hgDAF12 UAS-luciferase reporter, agonist luminescence; normalized to butyrate control; hit rate 1.8% among 370,000; Nuclear hormone receptor DAF-12 (Heterodera glycines), GAL4 fusion; activation, % at 6.8 µM;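 active means activation above a cutoff set at the mean of all screened compounds plus 3 SD, cut at about 10% in these data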;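 further: 0% = DMSO wells and 100% = sodium butyrate wells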
ssDAF12 agonist: S. stercoralis DAF-12 nuclear receptor activators, primary screen, cell-based, luminescence, HEK293, GRIP1 co-expression, lit1-tk-luc | Nuclear hormone receptor DAF-12 (Strongyloides stercoralis) | HEK293 ssDAF-12/GRIP1 lit1-tk-luc reporter; % of 3 µM dafachronic acid response | activation, % at 6.8 µM | hit rate 1% among 370,000;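 active means activation above the mean over all tested compounds plus 3 SD, cut at about 0.9% in these data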;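 further: 0% = DMSO-only wells and 100% = 3 µM delta7-dafachronic acid wells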
hcDAF-12 act: H. contortus DAF-12 nuclear receptor activators, primary screen, cell-based, luminescence, HEK293, lit1-tk-luc reporter; HEK293 hcDAF-12 lit1-tk-luc reporter; 0% DMSO, 100% Δ7-dafachronic acid; activation, % at 6.8 µM; hit rate 1.4% among 370,000; AID 652067, 2013;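 active means activation above the mean of all tested compounds plus 3 SD, cut at about 5.5% in these data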;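 further: 100% = response to 3 µM Δ7-dafachronic acid high control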
DAX1 inh-2: DAX1 (NR0B1) inhibitors, primary screen, cell-based, HEK293, Gal4-DAX1, luciferase luminescence; hit rate 0.99% among 340,000; inhibition, % at 6.75 µM; HEK293 Gal4-DAX1 luciferase reporter; AID 504766, 2011;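 active means inhibition above the mean over all tested compounds plus 3 SD, cut at about 4.2% in these data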;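 further: 0% = DAX1-transfected cells with DMSO and 100% = empty-vector control cells with DMSO; inhibition shows as a rise in luminescence from relieved DAX1 repression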
Target sequence (P51843 207-470 limits assumed): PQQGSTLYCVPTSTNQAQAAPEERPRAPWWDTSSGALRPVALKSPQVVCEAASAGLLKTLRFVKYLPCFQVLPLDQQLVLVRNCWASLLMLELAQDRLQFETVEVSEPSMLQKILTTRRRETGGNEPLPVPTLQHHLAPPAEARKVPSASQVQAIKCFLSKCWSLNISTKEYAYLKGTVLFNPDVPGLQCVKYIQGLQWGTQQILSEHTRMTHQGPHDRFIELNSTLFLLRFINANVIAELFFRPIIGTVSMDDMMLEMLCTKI
AHR act: AHR activators, primary screen, cell-based, luminescence, luciferase reporter, human; hit rate 2.5% among 320,000; AHR-responsive luciferase reporter cells; activation, % at 5 µM; AID 2796, 2010; in the data active means activation above about 47%;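 further: 0% = vehicle wells and 100% = reference agonist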
DAX1 inh confirm: DAX1 (NR0B1) inhibitors relieving SF-1 repression, confirmation, cell-based, luminescence, HEK293T, full-length DAX-1, SF-1 activated StAR promoter; shares compounds with DAX1 inh-1; AID 652134, 2013; HEK293T StAR-promoter luciferase reporter, SF-1/DAX-1 repression; inhibition, % at 6.8 µM; hit rate 87% among 2,400;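 active means inhibition above the average of every tested compound plus 3 SD, cut at about 3.8% in these data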;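 further: 0% = DAX-1 cells with DMSO and 100% = no DAX-1 control cells with DMSO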
Target sequence (P51843 whole entry, looked up): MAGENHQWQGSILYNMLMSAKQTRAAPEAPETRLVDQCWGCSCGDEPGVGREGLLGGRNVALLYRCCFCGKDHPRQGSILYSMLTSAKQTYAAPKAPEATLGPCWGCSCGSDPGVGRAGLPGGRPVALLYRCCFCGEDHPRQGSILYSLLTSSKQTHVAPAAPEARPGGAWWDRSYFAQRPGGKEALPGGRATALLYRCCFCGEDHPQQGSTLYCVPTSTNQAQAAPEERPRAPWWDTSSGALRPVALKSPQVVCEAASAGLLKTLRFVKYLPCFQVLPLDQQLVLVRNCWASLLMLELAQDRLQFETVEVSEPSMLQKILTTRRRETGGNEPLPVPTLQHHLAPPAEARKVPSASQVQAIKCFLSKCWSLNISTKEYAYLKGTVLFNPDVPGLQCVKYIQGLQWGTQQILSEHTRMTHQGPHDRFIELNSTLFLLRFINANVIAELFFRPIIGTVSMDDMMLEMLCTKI
SF1 mutant ctr: StAR reporter signal changes without DAX1, counter-screen for DAX1 inhibitor project, cell-based, luminescence, AF-2 mutant SF-1, transactivation; shares compounds with DAX1 inh-1; HEK293 StAR-luciferase, SF-1 AF2 mutant; hit rate 78% among 2,400; AID 652136, 2013; inhibition, % at 6.8 µM;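 active means inhibition above the mean of all tested compounds plus 3 SD, cut at about 3% in these data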;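 further: 0% = DAX-1 transfected cells with DMSO and 100% = cells without DAX-1 with DMSO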
Numbers without * were called inactive; . = not tested or not shown. The list is not random: actives were taken first. Their share in the collection is about 5.7%.

SMILES	DAX1 inh-1	hgDAF12 agonist	ssDAF12 agonist	hcDAF-12 act	DAX1 inh-2	AHR act	DAX1 inh confirm	SF1 mutant ctr
Cc1ccsc1C(=O)NNC(=O)C1C2C=CC(C2)C1C(=O)O (stereo not drawn)	5.2*	17.1*	1.1*	9.5*	2.7	7.2	3.8*	2.3
COCC(=O)N(c1ccc(C(C)(C)C)cc1)C(C(=O)NC(C)(C)C)c1cccnc1 (stereo not drawn)	.	-2.9	-1.5	-2.8	.	.	.	.
COCCCN1C(=O)C(=O)/C(=C(/O)c2ccc(S(=O)(=O)N3CCOCC3)cc2)C1c1cccc(Cl)c1 (stereo not drawn)	1.1	0.0	-1.6	0.6	1.2	-0.3	.	.
CCc1cc(=O)n2c([nH]c3ccccc32)c1C#N	-0.1	3.3	-0.5	0.3	0.6	29.9	.	.
Cc1cc(C(=O)Nc2ccc3c(c2)OCO3)no1	7.8*	10.2	0.1	5.3	0.9	58.2*	9.1*	7.5*
Cc1cccc2c1-c1sc(C(=O)N3CCCCC3)cc1CO2	5.3*	7.2	0.1	2.7	3.4	-0.9	9.6*	5.7*
CCN(CCc1ccccc1)c1ccc2c(c1)C1CC2CCN1Cc1ccccc1 (stereo not drawn)	1.1	-1.9	-0.9	-1.5	-0.3	.	.	.
O=C(NCc1cccnc1)c1ccc(COc2ccc(Cl)cc2Cl)o1	-0.3	2.5	-1.6	0.6	-1.3	19.8	.	.
Cc1nc2cc(NC(=O)Nc3nccs3)ccc2n1C	4.6*	11.2*	0.4	4.1	1.4	-2.0	14.7*	8.5*
COc1ccccc1C(=O)Nc1nnc(SCC(=O)NCC2CCCO2)s1 (stereo not drawn)	10.1*	11.1*	-0.7	4.6	1.3	7.9	9.6*	9.2*
CC(=O)Nc1cnc(-c2cc(C)c(O)c(C)c2)cn1	1.8	2.8	-0.8	1.1	.	.	.	.
CC(=O)N1CCN(C(=O)c2oc3ccccc3c2C)CC1	5.3*	1.0	-1.4	1.8	0.9	12.2	2.5	3.7*
CC(=O)c1ccc(OCC(=O)Nc2nnc(C3CC3)s2)cc1	-0.3	-0.9	0.3	-0.5	1.5	.	.	.
COc1ccc(C(=O)NNC(=O)COC(=O)c2sccc2C)cc1	2.6	-0.4	-1.0	0.3	0.2	0.7	.	.
O=C(CSc1nnc(NC(=O)c2ccccc2F)s1)NCc1ccco1	6.3*	7.0	-0.3	2.3	0.5	9.8	5.9*	6.4*
O=C(CSc1nc2ccccc2s1)Nc1ccc2c(c1)oc1ccccc12	-0.1	3.9	0.1	2.7	-0.2	14.0	.	.
O=C(Nc1cccc(Cl)c1)Nc1cccc(Cl)c1	0.3	5.3	-0.9	-0.3	0.1	4.2	.	.
COc1ccc(N2c3ccccc3CN(Cc3ccccc3)CC2Cc2cc(OC)c(OC)c(OC)c2)cc1 (stereo not drawn)	1.6	4.1	-1.5	-1.0	0.9	.	.	.
O=C(NC1CCCC1)C1c2ccccc2OCC(=O)N1C1CC1 (stereo not drawn)	-0.4	3.3	0.4	-0.5	.	.	.	.
CC(=O)NC12CC3CC(C1)CC(C(=O)Nc1cccc(S(=O)(=O)N4CCCCCC4)c1)(C3)C2	-2.4	-2.0	-1.1	-1.5	-0.9	.	.	.
CCCN1CCc2c(sc(NC(=O)CCS(=O)(=O)c3ccccc3)c2C(=O)OC)C1	7.3*	0.1	-0.1	1.1	0.7	0.8	7.9*	4.7*
Fc1ccccc1COc1ccc(Br)cc1CNCC1CCCO1 (stereo not drawn)	-1.2	4.2	-1.5	-2.2	0.6	4.5	.	.
COC(=O)[C@]12C[C@H](CC(=O)N3CCSCC3)C(=O)N(Cc3ccc(Cl)cc3Cl)C1=C[C@H](C(C)(C)C)O[C@@H]2C	-0.7	1.3	-0.6	-3.0	.	.	.	.
COc1ccc(C(=O)N/N=C\c2ccc(OC)c(COc3ccccc3Br)c2)c(OC)c1	-7.7	1.6	-1.6	-1.4	-1.0	48.5*	.	.
O=C(Nc1ccc(Br)cc1)OCCN1CCCC12CCC(c1ccccc1)CC2 (stereo not drawn)	.	3.3	-1.7	-0.1	.	.	.	.
SMILES	DAX1 inh-1	hgDAF12 agonist	ssDAF12 agonist	hcDAF-12 act	DAX1 inh-2	AHR act	DAX1 inh confirm	SF1 mutant ctr
O=C(c1ccc(C#Cc2ccccc2)cc1)N1CCC(O)CC1	4.9*	11.5*	0.2	3.5	.	.	7.2*	4.1*
CCOc1ccc(OCc2ccc(C(=O)NCc3cccnc3)o2)cc1	-0.9	0.8	-1.3	0.1	-1.4	18.1	.	.
Cc1ccc(-c2nc3cc(C)c(Br)c(C)n3c2Cc2cccc(F)c2)cc1	5.7*	13.2*	1.9*	6.2*	.	.	6.2*	5.3*
COc1ccc(S(=O)(=O)N2CCOCC2)cc1NC(=O)CCCOc1ccc(C(C)=O)cc1	-1.4	-3.5	-1.3	-0.7	2.6	.	.	.
COc1ccc(Cc2c(-c3ccc(C)cc3)nc3ccc(Cl)cn23)c(C)c1	5.7*	13.0*	0.2	1.8	.	.	6.5*	4.9*
CC(C)=CC(=O)Nc1ccc2c(c1)OCO2	6.1*	10.2	0.2	4.7	-0.1	33.6	12.2*	7.7*
Cc1cccc(-c2noc(CCC(=O)N3CCN(c4cc(C)ccc4C)CC3)n2)c1	6.3*	10.3	0.0	2.3	3.0	.	6.0*	3.9*
CC(C)(C)NC(=O)C(c1ccc(-c2ccccc2)cc1)n1c(=O)c(-c2cc3ccccc3[nH]2)nc2ccccc21 (stereo not drawn)	4.9*	5.2	1.4*	4.6	.	.	4.4*	4.6*
Cc1ccccc1-c1cc(C(=O)Nc2nc3c(s2)CCCC3)c2ccccc2n1	-1.0	-1.2	-0.4	3.0	-1.0	23.5	.	.
COC(=O)[C@]12C[C@H](CC(=O)NCc3cccc(C(F)(F)F)c3)C(=O)N(Cc3ccccc3)C1=C[C@H](C1CCCC1)O[C@@H]2C	-0.9	1.1	-1.3	-1.1	.	.	.	.
CC(C)(C)c1nnc(NC(=O)COc2ccc3c(c2)OCO3)s1	7.9*	3.2	0.0	1.1	1.0	60.2*	9.1*	7.2*
CCC(=O)N/N=C(\C)CC(=O)Nc1ccccc1-c1ccccc1	-0.4	1.8	-0.7	-1.9	1.2	15.5	.	.
Cc1cccc(C(=O)N[C@H](C(=O)Nc2nnc(C3CC3)s2)C(C)C)c1	-0.4	-0.4	-0.7	-1.3	1.3	2.2	.	.
Cc1ccc(O)c(N=Nc2ccccc2)n1	5.6*	12.4*	0.0	4.2	1.1	2.1	10.3*	6.5*

Source: PubChem BioAssay (The Scripps Research Institute Molecular Screening Center)
